Screens (PubChem BioAssay)
RORgamma inh: inhibitors of mouse ROR gamma transcriptional activity; P51450; Drosophila S2 Gal4-RORgamma UAS-luciferase reporter, 20 h; Potency, µM (highest dose often 53.6 µM), for the others: at the highest dose activity change, negative = inhibition, actives largely listed as inhibitors; hit rate 5.4% among 310,000; AID 2551; also: potency is read from the fitted curve at half-maximal effect; % is scaled to controls: 0 for no effect and ±100 for the full control effect; nearly all actives have a fitted effect of over 60% in size
Target sequence (P51450 whole entry, looked up, the tested form may be a part): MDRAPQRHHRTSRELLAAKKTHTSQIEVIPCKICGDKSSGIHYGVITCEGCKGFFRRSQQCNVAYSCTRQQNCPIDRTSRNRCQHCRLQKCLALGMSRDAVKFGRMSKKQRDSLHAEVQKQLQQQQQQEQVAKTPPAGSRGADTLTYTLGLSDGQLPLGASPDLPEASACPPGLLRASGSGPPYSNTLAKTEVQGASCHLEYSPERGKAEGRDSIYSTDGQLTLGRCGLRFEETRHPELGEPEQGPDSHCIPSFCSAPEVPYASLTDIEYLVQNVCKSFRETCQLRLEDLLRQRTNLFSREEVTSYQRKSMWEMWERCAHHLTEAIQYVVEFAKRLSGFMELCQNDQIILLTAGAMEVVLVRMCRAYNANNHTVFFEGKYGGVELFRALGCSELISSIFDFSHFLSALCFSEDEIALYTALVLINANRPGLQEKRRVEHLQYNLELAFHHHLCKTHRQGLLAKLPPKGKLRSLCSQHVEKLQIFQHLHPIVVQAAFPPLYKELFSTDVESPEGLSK
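Read-out: Photinus luciferase luminescence; inhibitors lower reporter signal. Insect Schneider cells with Gal4-ROR gamma fusion under metallothionein promoter, UAS reporter; 700 uM final copper sulfate induction, 20 hr, ambient temperature.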
IL-1B inflam inh: blocks inflammasome-driven IL-1 beta release | THP-1 LPS/ATP IL-1B secretion, AlphaLISA, 16 h; hits give low values | activity change, % at 57.5 µM | hit rate 4.7% among 360,000; in the data active = activity change below about -50%; inconclusive = mostly about -30% to -49%; also: % is scaled to controls: 0 for no effect and ±100 for the full control effect
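THP-1 cells pretreated 1 hr with compounds (up to 57.5 uM final), then stimulated with LPS (250 ng/mL final) plus ATP (1.25 mM final); secreted IL-1B measured by AlphaLISA after 16 hr, decreased signal indicating inhibition.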
MCF10A rereplic: induces DNA re-replication in MCF 10a normal breast cells; MCF 10A DNA re-replication, Hoechst nuclear intensity, 48 h; hit rate 2.9% among 350,000; Potency, µM (highest dose often 46.1 µM), for the others: at the highest dose activity, positive = re-replication, most hits filed as activators; AID 624296; also: potency is read from the fitted curve at half-maximal effect; % of control where 0% means no effect; nearly all actives have a fitted effect of over 50% in size
VP16 counter: counter-screen for ROR gamma inhibitors: Gal4-VP16 reporter; Drosophila S2 Gal4-VP16 UAS-luciferase, luminescence, 20 h; Potency, µM (highest dose often 53.6 µM), for the others: at the highest dose activity, negative = inhibition, actives largely listed as inhibitors; hit rate 3.5% among 310,000;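 also: Gal4-VP16 expression switched on by copper sulfate through the metallothionein promoter; potency is read from the fitted curve at half-maximal effect; % is scaled to controls: 0 for no effect and ±100 for the full control effect; nearly all actives have a fitted effect of over 50% in size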
SW480 rereplic: induces DNA re-replication in SW480 colon adenocarcinoma cells; hit rate 1.8% among 340,000; Potency, µM (titrated, usually from 46.1 µM), inactives show at the top dose re-replication activation, usual class: activators; SW480 DNA re-replication, Hoechst DNA content imaging, 48 h; also: potency is read from the fitted curve at half-maximal effect; % of control where 0% means no effect; nearly all actives have a fitted effect of over 55% in size
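Treated cells incubate 48 hr (37 C, 5% CO2), are stained 40 min with Hoechst, and nuclear fluorescence is enumerated; a rise in nuclei with high DNA signal marks re-replication.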
* hit, by the source's call; ? = inconclusive; / = no result shown; [ ] = another dose, or the depositor's remark. Compounds with a hit are over-represented: about 11% of the library has one in this group of screens. Unless noted, calls follow the shape of the dose curve; as a rule, active = well fitted curve in the direction sought with a large enough effect; inconclusive = small, poorly fitted or top-dose-only effect, or another doubt; inactive = no such curve, though single readings can be large; an effect the other way counts as inactive or inconclusive.

SMILES	RORgamma inh	IL-1B inflam inh	MCF10A rereplic	VP16 counter	SW480 rereplic
COC(=O)c1cccc(Nc2c3c(nc4ccccc24)CCC3)c1	28.9%	-97.5*	?	1.1%	?
CN(C)c1ccc(-c2ccc(C3C4C=CCCC4(C)C(=O)N3Cc3ccccc3)c(F)c2)cc1 (configuration not stated)	19.4%	/	/	-7.9%	/
CC1=NN(C(=O)c2nn(C)cc2Br)C(O)(C(F)(F)F)C1 (configuration not stated)	3.98µM*	21.2	?	11.2µM*	13µM*
Cn1cnc(S(=O)(=O)N2CCN(C(c3ccc(F)cc3)c3ccc(F)cc3)CC2)c1	-7.6%	-3.0	-1.5%	-13.3%	-6.1%
N#Cc1c(NC(=S)NC(=O)c2ccccc2)sc2c1CCC2	-41.8%[10 µM]	0.0	?	-82.5%	/
O=C(CCS(=O)(=O)c1ccccc1)N(CCCN1CCOCC1)c1nc2ccc(F)cc2s1	/	-82.3*	18.4µM*	/	-14.0%
O=C(COc1ccc(Br)cc1CNCCCN1CCOCC1)Nc1ccccc1	4.5%	-70.2*	15.3%	-13.5%	?
CCC1=C2CC[C@H]3C(=O)NC(=O)[C@H]3[C@H]2[C@@]2(C)C(=NCC3CC3)OC(=O)N2C1=O	-8.6%	/	/	-15.3%	/
O=C(NCc1ccco1)c1ccc2sc([C@@H]3O[C@H](CO)[C@H](O)[C@H](O)[C@H]3O)nc2c1	/	4.1	/	/	/
O=C(c1cccc(S(=O)(=O)NCc2ccccc2)c1)N1CCN(c2ccccc2Cl)CC1	/	-17.7	?	/	16.4µM*
OCCN(CCO)c1ccc2ccccc2c1	-2.1%	18.0	-0.2%	-0.5%	1.0%
CC(=NNC(=S)N1CC2CCC(CC2)C1)c1cccc(C)n1	/	-110.2*	?	/	0.411µM*
CCOC(=O)Cc1csc(NC(=O)CSc2nnc(-c3ccncc3)o2)n1	?	-2.2	15.5%	-5.7%	14.6µM*
CC(=O)c1ccc(Nc2c3c(nc4ccccc24)CCCC3)cc1	-18.1%	-0.1	14.6µM*	-1.6%	?
O=C(NNC(=O)C1C2C=CC(C2)C1C(=O)O)c1cc(Cl)ccc1O (configuration not stated)	-17.5%	-6.6	0.2%	0.3%	2.2%
CCC(C)(C)NC(=O)CSc1nc(Cc2ccccc2)nc2ccccc12	?	-64.2*	-2.4%	4.6%	-3.7%
O=C(Nc1ncccc1O)c1ccc(Cl)c(S(=O)(=O)N2CCCCC2)c1	/	16.3	-1.1%	/	-40.2%
COc1ccc(-n2c(=S)[nH]c3cc(C(=O)Nc4ccc(F)cc4)ccc3c2=O)c(OC)c1	10µM*	?	26.7%	17.8µM*	?
CC(=O)Nc1ccc(C(=O)CCl)cc1	4.47µM*	-103.8*	-21.4%	?	4.1%
O=C(Cc1ccccc1)NNC(=O)Cc1ccccc1	10.7%	-0.7	-1.3%	4.4%	1.0%
CCNC(=S)Nc1ccc(N2CCCCC2)cc1	12.6µM*	6.6	0.4%	-68.1%	-5.5%
CC(C)C1Cc2c(sc3[nH]c(=S)n(Cc4ccccc4)c(=O)c23)CO1 (configuration not stated)	0.447µM*	0.4	?	0.562µM*	?
O=C(CSc1nc2ccccc2s1)N/N=C/c1cc([N+](=O)[O-])ccc1O	5.01µM*	81.8	1.4%	?	?
CC(=O)c1c(C)[nH]c(C(=O)Nc2ccc(Cl)cc2)c1C	28.6%	-3.2	13.7%	?	-1.7%
CCOc1ccc(CNCCN2CCCC2)cc1	-30.5%	-15.4	2.7%	1.2%	1.8%
CC1Cc2ccccc2N1S(=O)(=O)c1cnc[nH]1 (configuration not stated)	6.9%	-20.8	-1.2%	7.9%	-4.6%
O=[N+]([O-])c1ccc2nc(-c3ccccc3)[nH]c2c1	33.6%	-68.6*	-1.9%	0.9%	0.5%
Cc1cc(=O)n2[nH]c(C)c(-c3ccccc3)c2n1	-42.6%	15.6	-6.2%	-7.2%	-3.9%
